17 compounds from PubChem BioAssay AID504915 (The Scripps Research Institute Molecular Screening Center, 2011) can be followed below.

The other results are listed elsewhere or left out. Activity calls are given as the source filed them. Rule as the data show it: active = activation above about 17%; inactive = the rest.

The experiment deals with 5-hydroxytryptamine receptor 5A (Homo sapiens) (UniProt P47898). Nature of the experiment: HTR5A agonists, retest of hits, confirmation, cell-based, luminescence (AID 504915).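 Also: 0% = cells with vehicle only and 100% = full reference agonist response.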 Particulars: HTR5A agonist cell assay, at 9.3 µM, hits give high values.
Chain of 5-hydroxytryptamine receptor 5A (Homo sapiens) (P47898 whole entry, looked up): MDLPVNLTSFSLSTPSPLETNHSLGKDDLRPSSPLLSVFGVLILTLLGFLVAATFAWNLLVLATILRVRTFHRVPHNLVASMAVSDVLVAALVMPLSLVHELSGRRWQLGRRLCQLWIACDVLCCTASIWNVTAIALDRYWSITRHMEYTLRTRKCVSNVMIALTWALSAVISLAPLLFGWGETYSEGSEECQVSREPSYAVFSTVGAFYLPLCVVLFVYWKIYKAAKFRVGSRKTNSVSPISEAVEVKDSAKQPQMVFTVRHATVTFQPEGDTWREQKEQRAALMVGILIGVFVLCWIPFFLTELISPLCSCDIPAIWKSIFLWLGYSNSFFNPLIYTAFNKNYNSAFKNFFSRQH
Consider `Cc1cccc2sc(N(CCCN(C)C)C(=O)CCS(=O)(=O)c3ccccc3)nc12`, for which the activation is 5.39% (inactive).
Turning to `CCCN(CCc1ccccc1)C1CCc2c(O)cccc2C1` (configuration not stated), the activation was 37.2% (active).
Regarding `CNc1nnc(-c2ccco2)s1`, the activation is 0.94% (inactive).
Turning to `c1ccc(-n2nc3ccccc3n2)cc1`, the activation is 1.33% (inactive).
To `COc1cccc(OCC(=O)Nc2ccccc2C(N)=O)c1` belongs 26.9% (active); to `CCC(C)NC(=O)CCCc1ccccc1` (configuration not stated), 0.89% (inactive).
As to `CC(C)OC(=O)c1c(NC(=O)c2ccco2)sc2c1CCCC2`, the activation is 0.39% (inactive).
Under `CC(=O)c1c(C)[nH]c(C(=O)OCC(=O)Nc2c(C)cccc2C)c1C` stands 1.01% (inactive).
On to `CNC(=S)N/N=C/c1ccc(OCc2ccccc2)c(Br)c1`, for which the activation is 0.4% (inactive).
As to `CN1c2ccc(C=O)c3c(C=O)ccc(c23)N(C)C1(C)C`, the activation was -0.75% (inactive).
In the case of `Cc1ccc(C(=O)N/C(=C/c2ccco2)C(=O)NCCc2c[nH]c3ccccc23)cc1C`, the activation was -0.29% (inactive).
Regarding `COc1ccc(S(=O)(=O)N2CCN(CC(=O)N3c4ccccc4CC3C)CC2)cc1OC` (configuration not stated), the activation is 5.85% (inactive).
On to `COC(=O)c1cc(S(=O)(=O)N2CCN(c3cc(C)ccc3C)CC2)c[nH]1`, for which the activation is 0.19% (inactive).
For `O=C(Nc1ccc(C(=O)N2CCOCC2)cc1)Nc1cccc(C(F)(F)F)c1`, the activation is 43.1% (active).
`CC(NC(=O)c1cc(-c2ccccc2)on1)c1ccccc1` (configuration not stated): the activation was -0.01% (inactive).
Take `COc1ccc2[nH]cc(CCN3C(=O)c4ccc(C(=O)O)cc4C3=O)c2c1`: the activation was -2.36% (inactive).
Take `Cc1ccc(-c2csc(SCC(=O)Nc3cc(C)on3)n2)cc1`: the activation is 2.91% (inactive).
